The source of these data is PubChem BioAssay AID463173 (ICCB-Longwood Screening Facility, Harvard Medical School, 2010).

Screen size: about 52,000 compounds; about 4,300 (8.3%) were called active. The list comes from a sample in which actives are over-represented; it also holds similar structures and randomly drawn compounds. Unmarked numbers belong to inactive results. Rule as the data show it: active = survival mostly below about 52% (no sharp cut-off); inactive = mostly above about 56%.

The test system of the assay is DeltatarO mutant. The assay is described as follows: growth inhibition of S. aureus wild type versus tarO mutant, primary screen, teichoic acid synthesis inhibitors, RN4220, OD600 (AID 463173). The settings on record: OD600, 18 h, stronger effect = lower value, screened at 18.75 µg/mL (by protocol).
For the compound `Cc1nc(N2CCCC2)c2c(C(=O)Nc3ccc(C)c(Cl)c3)c(C)oc2n1`, the survival was 124%. Next, `CCOc1ccc(NC(c2ccc(Cl)cc2)c2nnc(-c3cccc(F)c3)o2)cc1` (stereo not drawn): 90%; `Cc1ccn2c(Nc3ccccc3)c(-c3c[nH]c4ccccc34)nc2c1`: 86%. Next, `CCOc1ccc(Nc2nc(Nc3ccc(OCC)cc3)nc(N3CCOCC3)n2)cc1`: 44% (active).

Regarding `CCOc1ccc(OCC)c(NC(=O)c2ccc(-c3ccccc3)s2)c1`, the survival is 27% (active).

With `COc1ccc(CCNC(=O)c2ccc(Cn3c(=O)c4ccccc4n(Cc4ccccc4Cl)c3=O)cc2)cc1OC`, the survival was 80%. Next, `COc1ccc(Cl)cc1NC(=O)c1c(C(=O)Nc2cccc(C)c2C)sc2nc(C)cc(=O)n12`: 74%; `CNS(=O)(=O)c1cn(CC(=O)N2CCN(c3ccc(C(C)=O)cc3)CC2)cc1S(=O)(=O)NC`: 37% (active). The result for `CCOc1ccc(NC(=O)Cn2cc(C(=O)c3ccc(C)c(C)c3)c(=O)c3cc4c(cc32)OCCO4)cc1` reads 62%. Next, `CCOc1ccc(NC(=O)Cn2cc(C(=O)c3ccc(CC)cc3)c(=O)c3cc4c(cc32)OCO4)cc1`: 86%; `COc1ccc(NC(=O)CSc2nc3ccccc3nc2N2CCC(C)CC2)cc1`: 45%. In the case of `CCCc1cc(C(=O)Nc2c(C)nn(Cc3ccc(C)cc3)c2C)no1`, the survival was 73%. Next, `Cc1c(-c2nsc(NC(=O)c3cccs3)n2)nnn1-c1ccc(Br)cc1`: 77%; `CCOC(=O)c1ccc(NC(=O)C(=O)NCc2ccco2)cc1`: 63%; `O=C1N(Cc2ccccc2)c2ccc(Cl)cc2C1(O)c1c[nH]c2ccccc12` (stereo not drawn): 66%. With `COC(=O)C(NC(=O)CC(C)C)(Nc1nc2c(s1)CCCC2)C(F)(F)F` (stereo not drawn), the survival is 120%.

Turning to `Cc1ccc(-n2ncc3c(Nc4cccc(C)c4C)ncnc32)cc1`, the survival is 94%. The result for `CC1CCC(C(=O)NC(C(=O)OCC(=O)c2ccccc2)C(C)C)CC1` (stereo not drawn) reads 75%; that for `CCOC(=O)C1CCN(C(c2ccc(C)cc2)c2c(O)cc(C)n(CCOC)c2=O)CC1` (stereo not drawn), 76%. Next, `CCCSc1nc2sc3c(c2c(=O)n1-c1ccc(C)c(Cl)c1)CCN(C(C)=O)C3`: 81%; `Cc1ccn2c(Nc3ccc4c(c3)OCO4)c(-c3ccc(N(C)C)cc3)nc2c1`: 101%. Next, `CC1CCN(C(=O)c2c(NC(=O)c3ccccc3Cl)sc3c2CCC(C(C)(C)C)C3)CC1` (stereo not drawn): 10% (active). On to `Cc1ccc2c(c1)CC(C)N2S(=O)(=O)c1nnc(NC(=O)c2ccccc2F)s1` (stereo not drawn), for which the survival was 9% (active). Next, `O=C(CCCn1c(=O)c2cccn2c2ccc(F)cc21)NCCc1ccccc1`: 47% (active). Next, `CC(=O)c1c(C)n(-c2ccc(C)cc2)c2ccc(OC(=O)COc3ccccc3)cc12`: 62%. The result for `COc1cc2c(C(=O)N3CCN(c4cccc(C)c4)C(C)C3)cn(CC(C)C)c(=O)c2cc1OC` (stereo not drawn) reads 46% (active).

Turning to `COc1cc(NS(=O)(=O)c2cnc(N)nc2)cc(OC)c1`, the survival is 76%. Next, `COc1ccccc1OCCCCn1c(C2CC(=O)N(c3ccccc3Cl)C2)nc2ccccc21` (stereo not drawn): 61%.

Turning to `CCC(=O)N1CCc2cc(Br)cc(S(=O)(=O)CCC(=O)N3CCN(c4cccc(C)c4)C(C)C3)c21` (stereo not drawn), the survival was 65%. The result for `COc1ccc(OC)c(/C=N/c2ncn[nH]2)c1` reads 101%. Consider `Cc1cccc(OCc2ccc(-c3nc(C#N)c(NCc4cccnc4)o3)o2)c1`, for which the survival was 79%. Next, `COc1cccc(NC(=O)c2cn(C3CCCCC3)c(=O)c3c2c2ccccc2n3C)c1`: 75%. The result for `Cc1cccc(CC(=O)Nc2ccc3nc(N4CCC(C)CC4)cc(C)c3c2)c1` reads 4% (active). The result for `CCOc1cc(C(=O)N2CCn3c4c(c5cc(C)ccc53)CCCC42)cc(OCC)c1OCC` (stereo not drawn) reads 56%; that for `Cc1cc(C)c2c(n1)SCC(=O)N2CC(=O)Nc1ccc(C)c(C)c1`, 115%. For `O=C(CCn1c(=O)c2cccn2c2cccnc21)N1CCN(c2ccccc2)CC1`, the survival was 102%.

As for `O=C(CSc1nc2ccsc2c(=O)n1Cc1ccccc1Cl)NCc1ccc(Cl)cc1`, the survival is 101%. Take `CCCCN(CC)CCNC(=O)Cn1c(=O)c2cccn2c2cccnc21`: the survival was 80%. Next, `CC(=O)N1c2ccc(S(=O)(=O)N3CCN(c4cc(Cl)ccc4C)CC3)cc2CC1C` (stereo not drawn): 87%. Next, `Cc1cccc(N(C)S(=O)(=O)c2nnc(NC(=O)C(C)(C)C)s2)c1`: 99%; `Cc1cc(OCCn2cc(C(=O)c3ccco3)c3ccccc32)ccc1Cl`: 53%; `COc1ccc(CNC(=O)CCc2c(C)nn(-c3ccc(N4CCCCC4)nn3)c2C)c(OC)c1`: 52% (active). The result for `COc1ccc(-c2cc3ncc(C(=O)c4cc([N+](=O)[O-])ccc4O)cn3n2)cc1` reads 33% (active); that for `N=c1n(CC(=O)O)c2ccccc2n1Cc1ccccc1`, 84%; that for `CCOc1ccc(Br)cc1C1C(C(=O)OC)=C(C)NC2=C1C(=O)c1ccccc12` (stereo not drawn), 48%. Regarding `COc1ccccc1CCNC(=O)CCn1c(=O)c2cccn2c2ccc(F)cc21`, the survival was 44% (active).

In the case of `COc1ccc(OC)c(NC(=O)C2=C(C)C(=O)OC23CCN(C(C)C)CC3)c1`, the survival was 32% (active). Next, `COc1ccccc1CNC(=O)CCCn1c(=O)c2cccn2c2ccccc21`: 76%. Next, `O=C(Cn1nnc(-c2ccc(Cl)cc2)n1)NCc1ccc(F)cc1`: 78%; `O=C(N/N=C/c1ccccc1)C(O)c1ccccc1` (stereo not drawn): 95%. For `Cc1ccc(NC(=O)Cc2coc3ccc(C(C)C)cc23)c(C)c1`, the survival is 88%.

As to `O=C(O)CCc1ccc(-c2ccc(Br)cc2)n1-c1ccccc1O`, the survival was 64%.

Regarding `COc1ccc(-c2cc(C)nc3c(-c4ccc(OC)c(OC)c4)c(C)nn23)cc1`, the survival was 63%.

In the case of `CCOc1ccc(-n2nc(CO)c(C(=O)NCc3cccnc3)n2)cc1`, the survival is 44% (active).

For the compound `O=c1c2cn[nH]c2nc(SCc2c(F)cccc2F)n1-c1ccc(Cl)cc1`, the survival is 91%. The result for `CCN(CC)S(=O)(=O)c1nnc(NC(=O)COc2ccc(Cl)cc2)s1` reads 87%. Next, `COc1ccc(-c2noc(-c3nnn(-c4ccc(C(C)C)cc4)c3C)n2)cc1OC`: 67%; `COC(=O)c1ccccc1NC(=O)c1ccc2c(Cl)c3c(nc2c1)CCCC3`: 80%. The result for `Cc1cccc(C(=O)Nc2nnc(S(=O)(=O)N3CCC(C)CC3)s2)c1` reads 35% (active); that for `Fc1ccc(Nc2c(-c3ccccn3)nc3ccc(Cl)cn23)cc1`, 65%. Turning to `O=C1CS/C(=N\N2CCOCC2)N1Cc1ccccc1`, the survival was 84%. Next, `COc1ccc(CCNC(=O)CCn2c(=O)c3ccccc3n(Cc3ccccc3F)c2=O)cc1OC`: 93% (active); `CC(C)Cn1c(/C=C/c2ccc(F)cc2)nc2ccccc21`: -4% (active). The result for `CCOC(=O)Cc1c(C)nc2c(-c3ccc(Cl)cc3)c(C(F)(F)F)nn2c1C` reads 63%. The result for `CCOC(=O)COc1nc(C)c(Br)c(OC)n1` reads 81%. Take `CCCc1nnc(NC(=O)c2cc(=O)c3cc(Cl)ccc3o2)s1`: the survival was 43% (active). Next, `CCOC(=O)CSc1nnc2n(-c3ccccc3)c(=O)c3c4c(sc3n12)CC(C(C)(C)C)CC4` (stereo not drawn): 46% (active). The result for `CCc1ccc(OCC(=O)N(Cc2ccc(C)o2)C2CCS(=O)(=O)C2)cc1` (stereo not drawn) reads 110%; that for `CCCC1=Nc2cc(C(=O)N3CCC(C(=O)OCC)CC3)ccc2Sc2ccccc21`, 79%. Regarding `Cc1cc(NC(=O)CSc2ccccc2)no1`, the survival was 88%. Next, `COc1cccc(CNC(=O)c2cc(-c3cccc(OC)c3)n[nH]2)c1`: 71%; `Cc1nn2c(C)c(C(=O)NCc3cccc(Br)c3)cnc2c1-c1ccccc1`: 66%; `CCCCc1nn2c(=O)cc(CN(CC)c3ccccc3)nc2s1`: 73%. Next, `Cc1c(NC(=O)c2cc(-c3cccc(Cl)c3)on2)c(=O)n(-c2ccccc2)n1C`: 55%; `CCc1cccc(NC(=O)c2c(C)oc3nc(C)nc(N4CCCC4)c23)c1`: 103%; `COC(=O)c1ccc(Cl)cc1NC(=O)N(Cc1ccc(C)o1)C1CCN(C(C)=O)CC1`: 95%. The result for `Cc1cc2c(=O)c(C(=O)c3ccncc3)cn(CC(=O)Nc3cccc(C)c3C)c2cc1C` reads 94%. Consider `CCOc1cc2sc(N3CCC(C(=O)Nc4ccccc4Cl)CC3)nc2cc1Br`, for which the survival was 77%. With `CCOC(=O)c1c(NC(=O)CSc2cn(CCNC(=O)c3ccc(OCC)cc3)c3ccccc23)sc2c1CCCC2`, the survival is 93%.

For `Cc1ccc2sc(N(CCCN(C)C)C(=O)c3ccco3)nc2c1C`, the survival is 128%. Regarding `CCc1ccc(C2CC(=O)Nc3cc4c(cc32)OCO4)cc1` (stereo not drawn), the survival was 59%. Next, `COc1ccc(-c2csc(=Nc3ccccc3)n2CCO)cc1F`: 58%; `Cc1ccc(NC(=O)CSc2nnc(COc3ccc(Cl)cc3)o2)cc1`: 49%. Take `COc1ccc(NC(=O)c2cc(C)nc3c2c(C)nn3-c2ccc(C)cc2)cc1OC`: the survival was 94%. Regarding `O=C1CC(c2nc3ccccc3n2CCC2CCCCC2)CN1c1ccccc1Cl` (stereo not drawn), the survival is 21% (active).

`CC(C)(C)c1ccc(C(=O)N(Cc2ccc(F)cc2)Cc2ccco2)cc1`: the survival was 55%. Next, `COc1ccc(Cl)cc1-n1c(CCC(=O)O)ccc1-c1ccc(C)cc1`: 73%. In the case of `COc1ccc(-c2nc(-c3cc4cc(Br)ccc4oc3=O)cs2)cc1`, the survival is 78%. Next, `CC(=O)c1ccc(Nc2nc3ccccc3nc2-n2nc(C)cc2C)cc1`: 44% (active); `CC1CCN(C(=O)c2cnn(-c3cccc(Cl)c3)c2C2CCN(C(=O)OC(C)(C)C)CC2)CC1`: 78%; `CC(C)(C)c1ccc(-c2nc(SCC(=O)Nc3ccc(Cl)cc3)[nH]c(=O)c2C#N)cc1`: -2% (active). The result for `CCc1ccccc1NC(=O)C1CCN(S(=O)(=O)c2ccccc2)CC1` reads 56%; that for `CCOC(=O)c1c(S(=O)(=O)NCC(=O)N2CCN(c3cccc(Cl)c3)CC2)c(C)n(C)c1C`, 86%.
